Test results published in ChEMBL document CHEMBL4513216, “Probing the Open Global Health Chemical Diversity Library for Multistage-Active Starting Points for Next-Generation Antimalarials” (ACS Infect Dis, 2020).
The campaign covered roughly 69,000 compounds. About 8,600 (12%) showed an effect of 50% or more. The entries come from a sample that favours strong results as a whole.

Tested on: Plasmodium berghei
Experiment: Screen against P. berghei liver stage (PbLuc), transformed with Luciferase, at 10uM
Type: functional, HepG2
Settings: tested at 10 uM

Which INHIBITION does the source give for `CCNc1ncc(C(=O)N(C)C(C)c2ccc3c(c2)OCCO3)cn1` (stereo unspecified) here?
Its INHIBITION is 15.8%.

For `CC(C)Cc1cc(NC(=O)c2ccc(=O)[nH]n2)n(C)n1`, which INHIBITION is on record?
Its INHIBITION is 40.3%.

`COc1cc(C(C)=O)ccc1OC12CCCN(CC1)C2` (stereo unspecified) was tested. Which INHIBITION did it give?
Its INHIBITION is 47.7%.

How did the INHIBITION turn out when `Cc1nc(C)n(C2CCCN(C(=O)c3cccc4[nH]ncc34)C2)n1` (stereo unspecified) was run?
The INHIBITION was -50.8%.

How did the INHIBITION turn out when `CNC(=O)C1CCN(c2nc3nc[nH]c(=O)c3s2)CC1` was run?
The INHIBITION was 24.7%.

`CCNc1ncc(C(=O)Nc2nnc(N3CCCCC3)[nH]2)s1` was tested. Which INHIBITION did it give?
Its INHIBITION is 51.1%.

With `COc1ccc(-c2cc(CNc3ncnc4c3CCNCC4)no2)cc1` as the compound, how does the INHIBITION read?
The INHIBITION was 94.1%.

For `CSCCC(NC(=O)C1CC1)C(=O)N(C)Cc1ccsc1` (stereo unspecified), which INHIBITION is on record?
The INHIBITION was 42.6%.

`O=C(NC[C@H]1CCCO1)c1ccc(S(=O)(=O)N2C[C@H]3C[C@@H]2CN3)cc1` was tested. Which INHIBITION did it give?
Its INHIBITION is 30.7%.

How did the INHIBITION turn out when `COc1cc2c(cc1OC)C(=O)C(Sc1nnc(C)o1)C2` (stereo unspecified) was run?
Its INHIBITION is 27.5%.

Which INHIBITION does the source give for `CCN1CCC(CC(=O)N2CCn3cccc3C2c2cccnc2)CC1` (stereo unspecified) here?
Its INHIBITION is 18.9%.

Which INHIBITION does the source give for `CC(C)CC(=O)N1CCN(Cc2csc(-c3ncccn3)n2)CC1` here?
Its INHIBITION is 10.6%.

For `CCCc1cc(NC(=O)c2ccc(Cl)c(N3CCNC3=O)c2)n[nH]1`, which INHIBITION is on record?
The INHIBITION was -26.4%.

`Cc1ccnc(C2CCN(C(=O)c3cnn(C)c3)C2)n1` (stereo unspecified) was tested. Which INHIBITION did it give?
Its INHIBITION is 48.4%.

Which INHIBITION does the source give for `Cc1cc(N2CCCC2c2cncc(N(C)C)n2)ncn1` (stereo unspecified) here?
Its INHIBITION is 14.7%.

`CN(C)c1ncc(CNC(=O)Nc2ccc(C(F)(F)F)cc2)n1C` was tested. Which INHIBITION did it give?
Its INHIBITION is 78.6%.

`O=C(NCc1ccccn1)c1cnc(C2CCCN2)cn1` (stereo unspecified) was tested. Which INHIBITION did it give?
Its INHIBITION is 18.3%.

For `Cc1ccccc1C(=O)NC[C@@H]1CCN(C(=O)CN2CCCC2)C[C@H]1O`, which INHIBITION is on record?
Its INHIBITION is 44.3%.

How did the INHIBITION turn out when `CN(C)CCN(Cc1ccc(F)cc1)C(=O)c1ccn(C)c(=O)c1` was run?
The INHIBITION was 39.1%.

`CS(=O)(=O)CCCN(CCc1cccc(F)c1)C1CC1` was tested. Which INHIBITION did it give?
Its INHIBITION is -22.3%.

With `COCc1nc2cc(NCc3cc[nH]n3)ccc2o1` as the compound, how does the INHIBITION read?
Its INHIBITION is 67.1%.

`O=C1COC2(CCN(C(=O)c3ccoc3)CC2)CN1Cc1cccnc1` was tested. Which INHIBITION did it give?
The INHIBITION was 0.112%.

For `CCc1cc(NCCc2cccnc2)n2nc(C)c(C)c2n1`, which INHIBITION is on record?
Its INHIBITION is -1.6%.

For `CN1CCC2(CC1)CN(C(=O)c1onc3ccccc13)CCCN2C`, which INHIBITION is on record?
The INHIBITION was 24.2%.

With `Cc1noc(C)c1CN1CCOC2(CCCN(c3ncccn3)C2)C1` (stereo unspecified) as the compound, how does the INHIBITION read?
The INHIBITION was -21.1%.

How did the INHIBITION turn out when `Cc1ccc(C(=O)NCc2cccnc2-n2cncn2)cc1S(C)(=O)=O` was run?
The INHIBITION was 17.2%.

`CSc1nccc(N2CCC(=O)N(CC3CC3)C(C(C)C)C2)n1` (stereo unspecified) was tested. Which INHIBITION did it give?
The INHIBITION was 7.43%.

How did the INHIBITION turn out when `Cc1c(NC(=O)NCCO)cccc1OC1CCCC1` was run?
The INHIBITION was -2.27%.

`COc1ccc(-n2cnnc2CC2CCNCC2)cc1` was tested. Which INHIBITION did it give?
Its INHIBITION is 65.7%.

How did the INHIBITION turn out when `CC(C)c1cc(NC(=O)CNC2CCc3ncnn3C2)on1` (stereo unspecified) was run?
Its INHIBITION is 65.3%.

`CS(=O)(=O)N1Cc2ccccc2CC2(CCN(Cc3ccccn3)C2)C1` (stereo unspecified) was tested. Which INHIBITION did it give?
The INHIBITION was 40%.
